Screen size: about 38,000 compounds; about 1,200 (3.2%) showed an effect of 50% or more. The median lay at about -58%. What follows is part of a selection rich in strong results, with near analogues and random picks from the rest.
Test system: Plasmodium falciparum
Experiment: Calibr Malaria Delayed Death Assay SOP
Format: functional, organism-based
Parameters: scale not given: in the data most compounds retested in dose-response had high values
Settings: concentration 4.99e-06 (unit not given; other assays of the set use mol/L)

Row | Structure (SMILES) | Percent Effect
1 | CCN1CCN(S(=O)(=O)c2cc(Cl)c(Cl)cc2C)CC1 | 69.76%
2 | Cc1ccc(CN2CCC3(CC2)CCN(Cc2ccoc2)CC3)cc1.O=C(O)C(F)(F)F.O=C(O)C(F)(F)F | 92.5%
3 | Cc1ccc2c(n1)N(CCN(C)C)CCN(Cc1c(C)noc1C)C2.O=C(O)C(F)(F)F.O=C(O)C(F)(F)F.O=C(O)C(F)(F)F | 61.92%
4 | CC(O)CCN(C)S(=O)(=O)Cc1ccc(Br)cc1 (stereo not given) | -27.23%
5 | O=C(O)C(F)(F)F.c1cnc(N2CCC3(CCN(CC4CCOC4)CC3)C2)nc1 (stereo not given) | -17.94%
6 | COc1ccc(NC(=O)CCN2CC=C(c3cnn(C)c3)CC2)c(C)c1 | -34.98%
7 | CC(C)(C)n1cc(C2=CCN(CCNC(N)=O)CC2)cn1 | -173.3%
8 | CCN(CC)Cc1ccccc1NC(=O)N(C)Cc1ccc(OC)cc1 | 39.65%
9 | CCC(NC(=O)CCCN1CCCCC1)c1cn2cccnc2n1 (stereo not given) | -61.92%
10 | c1cc(CN2CCCC2)ccc1CNc1cncc2nnnn12 | -34.44%
11 | CS(=O)(=O)NCc1cnc2n1CCN(Cc1ccco1)CC2.O=C(O)C(F)(F)F | -61.12%
12 | O=C(Cc1noc(C(=O)NCC2CC2)n1)Nc1cccc(C(F)(F)F)c1 | 7.243%
13 | CC(C(=O)Nc1ccc(N2CCCCC2)nc1)n1ccnc1 (stereo not given) | -81.15%
14 | Fc1cccc(CN2CCN(Cc3cscn3)CC2)c1 | -54.95%
15 | Cn1cc(-c2nc(CN3CCN(CCO)CC3)cs2)cn1 | -64.62%
16 | N#Cc1ccc(OC[C@]23COC[C@H]2CN(Cc2ccccn2)C3)nc1 | -50.77%
17 | NC(=O)C1Cn2ccnc2C2(CCN(C(=O)c3ccncc3)CC2)O1 (stereo not given) | -59.21%
18 | COc1ccc(CN2CCNC(=O)CC2)cc1SC(F)(F)F | 74.78%
19 | CN(C)[C@@H]1CCN(c2ncc(F)cn2)[C@H]1Cc1ccccc1.O=C(O)C(F)(F)F.O=C(O)C(F)(F)F | 88.46%
20 | O=C(NCC1CCOC1)c1csc(-c2ccc(F)cc2)n1 (stereo not given) | -133.9%
21 | Cc1noc(C)c1CNc1c(N2CCCC2)cccc1N1CCCC1 | -39.5%
22 | NC(=O)c1cc(NC(=O)NCCc2cc(F)cc(F)c2)ccc1F | -73.47%
23 | CCOc1cccc(COC(=O)c2cc(C)on2)n1 | -20.94%
24 | COc1cc(C(=O)NC(C)c2cccs2)cc2c1OCCO2 (stereo not given) | 13.73%
25 | O=C(Cn1cnnn1)NC(c1ccccc1)c1ccc2c(c1)CCCO2 (stereo not given) | -75.22%
26 | O=C(Cc1ccc2c(c1)OCCO2)NC1CCCC1 | -102.8%
27 | O=C(CCN1CCCC1c1cccc2c1OCCO2)N1CCOCC1 (stereo not given) | -28.31%

Row | Structure (SMILES) | Percent Effect
28 | COc1ccc2c(c1)NC(=O)C2OC(=O)Cc1ccccc1C (stereo not given) | 10.16%
29 | NCCC(Cc1ccccc1)c1ccco1 (stereo not given) | 83.75%
30 | CCc1nc(CN2CCCC(N(C)Cc3nc(C)c(C)o3)C2)no1 (stereo not given) | -5.85%
31 | CN1CCN(C[C@@H]2OC[C@H]3CN(Cc4ccsc4)CC[C@H]32)CC1.O=C(O)C(F)(F)F.O=C(O)C(F)(F)F.O=C(O)C(F)(F)F | 7.397%
32 | Cc1nccn1CCCC(=O)N1CCCN(c2cccnn2)CC1 | -112.5%
33 | CC(C)(C)c1ccc(C2(C(=O)NCCCS(C)(=O)=O)CC2)cc1 | -66.39%
34 | O=C(Cc1csc(-c2ccco2)n1)N1CCCC1Cn1cccn1 (stereo not given) | -188.1%
35 | O=C(CO)N1C[C@H]2CN(Cc3cccc(F)c3)C(=O)[C@H]2C1 | -121.2%
36 | O=C(NCc1ccco1)[C@@H]1CC[C@@H]2[C@@H](CCN2CC2CC2)O1.O=C(O)C(F)(F)F | 7.283%
37 | CC(=O)c1c(O)n(C)c2ccccc12 | -129.1%
38 | O=C(COc1ccccc1Br)N1CCOc2ccncc21 | -65.13%
39 | O=C(NCC(O)COc1ccc(C(F)(F)F)cc1)Nc1nncs1 (stereo not given) | -99.86%
40 | CC1N(c2cnn(C)c2)C(=O)COC12CCN(CC1CC1)CC2.O=C(O)C(F)(F)F (stereo not given) | -75.35%
41 | Cc1ccc(C(=O)N(C)Cc2csc(C)n2)c(=O)[nH]1 | -148.4%
42 | Cc1ccc(CN2Cc3nccn3CC(Cn3cccn3)C2)s1.O=C(O)C(F)(F)F (stereo not given) | -33.05%
43 | Cc1ccc(CN2CC[C@H]3[C@H](CC(Cn4cccn4)N3C)C2)s1.O=C(O)C(F)(F)F.O=C(O)C(F)(F)F.O=C(O)C(F)(F)F (stereo not given in full) | 62.61%
44 | CN(C)c1ncccc1CNc1snc(Cl)c1C#N | -8.92%
45 | CCN(C)S(=O)(=O)NCC1CCN(Cc2ccccc2F)C1 (stereo not given) | 42.63%
46 | CN(Cc1ccco1)[C@@H]1CN(Cc2cccnc2)[C@@H]2CCCO[C@H]12.O=C(O)C(F)(F)F.O=C(O)C(F)(F)F.O=C(O)C(F)(F)F | -47.89%
47 | COc1cccc(CNCc2c(C)nc3sc(C)cn23)c1OC | 20.21%
48 | CCN1CCCC1CN(CCN(C)C)S(=O)(=O)c1ccc(C#N)cc1 (stereo not given) | 58.03%
49 | CCOCCN1CCN(CC(O)c2cc(Cl)ccc2Cl)CC1 (stereo not given) | 77.57%
50 | CC(C)c1cc(NC(=O)c2ccncc2)[nH]n1 | -141%
51 | CSCC(=O)NC1(c2cccc(Cl)c2)CC1 | -138.1%
52 | Cc1c(CN2CC[C@@H](N3CCC(O)CC3)[C@H](O)C2)[nH]c2ccc(Cl)cc12 | 53.46%
53 | O=C1CC(c2ccccc2)c2cnn(C3CCCC3)c2N1 (stereo not given) | -174.4%
54 | CCOc1cccc(CNc2ccccc2C(F)(F)F)c1O | -100.4%

Row | Structure (SMILES) | Percent Effect
55 | C[C@]1(O)CN(Cc2cccc(C(=O)O)c2)CC[C@@H]1Oc1cccc(F)c1 | -94.06%
56 | COc1cccc(CN2CCCC2Cn2nc(C)nc2C)c1 (stereo not given) | -44.63%
57 | N#Cc1ccc(CNC2CCN(CCc3ccncc3)CC2)cc1 | 54.87%
58 | CCCc1nc2c(c(C)c(C)n2Cc2ccccn2)c(N)c1CC | 58.37%
59 | Cc1cccc(OCC(O)CNCc2c(C)nn(C)c2N(C)C)c1 (stereo not given) | 22.52%
60 | CCC1C(=O)NCCN1c1ccnc(C(C)(C)C)n1 (stereo not given) | -75.62%
61 | Cc1cc(N2CCC(c3ncc[nH]3)CC2)c2ccccc2n1 | 61.5%
62 | COc1ccc(CN(C)CC(=O)c2ccc3[nH]c(=O)[nH]c3c2)cc1F | -24.42%
63 | CN(C)C(C)(C)CNCc1cn(C)nc1-c1cccnc1.Cl | -6.426%
64 | O=C(O)C(F)(F)F.O=C(O)[C@]12CCCN(Cc3ccsc3)C[C@H]1CN(c1ncccn1)C2 | -238.9%
65 | Cc1noc(CN2CCCC(Cn3nc(C)nc3C)C2)n1 (stereo not given) | -86.57%
66 | O=C(CNc1cc(-n2cnnn2)ccc1F)NCc1ccccc1 | -22.04%
67 | CCOc1ccc(CN2CCNC(C(=O)NC3CC3)C2)cc1CO (stereo not given) | -11.99%
68 | Cc1ccc2c(c1)OCCCC2NC1CCN(C)CC1 (stereo not given) | 47.45%
69 | COc1ccc(CN2CCOCC3(CCN(C4CCOCC4)C3)C2)cc1.O=C(O)C(F)(F)F.O=C(O)C(F)(F)F (stereo not given) | 59.83%
70 | Cc1c(C)n(Cc2ccccn2)c2nc3c(c(N)c12)CCCCCC3 | 58.63%
71 | CC1=C(c2ccc(C)cc2)S(=O)(=O)N=C1N1CCc2ccccc21 | -28.82%
72 | Cc1nc(C)c(S(=O)(=O)NC(=O)c2cccs2)s1 | -74.76%
73 | Cc1ccc(NC(=O)NCCc2cnn(C)c2)c(N(C)C)n1 | -69.56%
74 | O=C(Nc1ccccc1OC1CCOC1)c1ccon1 (stereo not given) | -94.04%
75 | CCCn1ncc(-c2ccnc(NC3CCSC3)n2)c1C (stereo not given) | -9.069%
76 | Cl.O=C1CC2(CCNCC2)C(=O)N1Cc1ccc(F)cc1 | -53.59%
77 | Cc1noc(C)c1CN1C[C@@H]2COC[C@]2(COc2ccc(C#N)cn2)C1 | -26.6%
78 | Cn1cc(CN2CCCC23CCN(C(=O)c2ccsc2)CC3)cn1.O=C(O)C(F)(F)F | -0.2713%
79 | CC(C)(CN1CCC2(CCOCC2)CC1)N1CCOCC1 | -173.8%
80 | O=C(COCCOc1ccccc1)NC1CCN(c2ccccn2)CC1 | -45.63%
81 | Cc1nn(C)c(Cl)c1C1CCCN1C(=O)c1cccn1C (stereo not given) | -34.06%

Row | Structure (SMILES) | Percent Effect
82 | c1ccc(-c2cnc(CN3CCn4c(nnc4C4CC4)C3)o2)cc1 | -11.2%
83 | CNS(=O)(=O)c1cccc(C(C)NCc2ccncc2)c1 (stereo not given) | -55.25%
84 | Cc1nn(CC(O)CN2CCC(C)CC2)c(=O)c(C#N)c1C (stereo not given) | -55.82%
85 | CCn1ncnc1CN1CCC(CNC(=O)c2cccc(C)c2)C1 (stereo not given) | -152.4%
86 | Cc1nc(CN2CCCC(NCCc3ccccc3Cl)C2)no1 (stereo not given) | 81.78%
87 | Cc1cc(C[C@@H]2CCC[C@H]2NCc2ccccc2C)on1.O=C(O)CC(O)(CC(=O)O)C(=O)O | 63.44%
88 | O=C(O)C(F)(F)F.c1cnc(NC2COC3(CCN(Cc4cccs4)CC3)C2)nc1 (stereo not given) | -52.55%
89 | Cc1cc(C)c2[nH]c(=O)c(CN3CCC(O)(CN(C)C)C3)cc2c1 (stereo not given) | 5.101%
90 | Cn1nc(CN2CCC(c3ccncc3)CC2)c2c(Cl)cccc21 | -16.19%
91 | Cn1cc(C2CCCN2C(=O)CCCOc2ccc(F)cc2)cn1 (stereo not given) | -105.8%
92 | CN(C[C@@H]1CCC[C@@H]2CN(Cc3cccnc3)C[C@@H]21)C1CC1.O=C(O)C(F)(F)F.O=C(O)C(F)(F)F | 55.19%
93 | O=C1CC2(CCSC2)C(=O)N1Cc1coc(-c2ccccc2)n1 (stereo not given) | -69.36%
94 | Fc1ccccc1OC1CCN(CCn2cc3ccccc3n2)CC1 | -71.75%
95 | CN(CCc1ccncc1)Cc1nccn1Cc1ccccc1 | 39.55%
96 | Cc1c(C(=O)NCC(C)(C)S(C)(=O)=O)cccc1-c1ccccn1 | -72.33%
97 | Cl.Clc1cccnc1OC1CCNCC1 | 7.245%
98 | COc1ccc(CN2C[C@H]3CCC[C@@H](CN(C)C)[C@H]3C2)cn1.O=C(O)C(F)(F)F.O=C(O)C(F)(F)F | 48.48%
99 | Cc1ccccc1CNCC(O)c1ccc(OC(C)C)cc1 (stereo not given) | 92.11%
100 | O=S(=O)(NCCCn1cccn1)c1ccc2c(c1)CCC2 | -131.9%
101 | CCS(=O)(=O)NC1CCCN(c2cc(C)ccc2F)C1=O (stereo not given) | 0.205%
102 | CNC(=O)N1CCC2(CC1)c1ncc(-c3cccc(F)c3)n1CCN2C.O=C(O)C(F)(F)F | -80.59%
103 | Cc1cc(N2CCCC(c3[nH]ncc3Cc3ccccc3)C2)nc(N)n1 (stereo not given) | 72.87%
104 | C1CCN(CCOC2CCNCC2)CC1 | -37.31%
105 | Cn1cccc1C(=O)N1C[C@H]2CC[C@@H]1CN(Cc1cscn1)C2 | -15.16%

— ChEMBL document CHEMBL3988442, “University of Dundee, Small-Polar-MMV Screening Library” (2021)
